Assay results reported in the supplement of paper PMC12645437, “Orthogonal IMiD-Degron Pairs Induce Selective Protein Degradation in Cells” (ACS Chemical Biology, 2025).
Whole data set: some 8,300 sequences, median “log2 fold change of degron read counts, EGFP-low vs EGFP+ sorted cells (limma voom), compound-induced degradation” near -1.1, cut for the highest 2% near 3.2. For the sample, the highest values were picked, then their nearest neighbours and some sequences at random.

B1: 46F_47E_49P_50I_52G_53R_54S_55F_67L_, Q9UKT9 (peptide)
chain: FECPICGRSFTQKGNLLRHIKL
B2: 46F_47F_49S_50V_52G_53H_54N_55F_67L_, Q9UKT9 (peptide)
chain: FFCSVCGHNFTQKGNLLRHIKL
B3: 46F_47C_49N_50Q_52G_53R_54R_55F_67L_, Q9UKT9 (peptide)
chain: FCCNQCGRRFTQKGNLLRHIKL
B4: 46L_47R_49E_50I_52G_53F_54N_55C_67L_, Q9UKT9 (peptide)
chain: LRCEICGFNCTQKGNLLRHIKL
B5: 46F_47G_49N_50Q_52G_53R_54I_55F_67L_, Q9UKT9 (peptide)
chain: FGCNQCGRIFTQKGNLLRHIKL
B6: 46F_47E_49N_50Q_52G_53R_54H_55F_67L_, Q9UKT9 (peptide)
chain: FECNQCGRHFTQKGNLLRHIKL
B7: 46F_47S_49N_50Q_52G_53R_54T_55F_67L_, Q9UKT9 (peptide)
chain: FSCNQCGRTFTQKGNLLRHIKL
B8: 46F_47H_49E_50I_52G_53R_54S_55F_67L_, Q9UKT9 (peptide)
chain: FHCEICGRSFTQKGNLLRHIKL
B9: 46F_47D_49P_50I_52G_53A_54L_55F_67L_, Q9UKT9 (peptide)
chain: FDCPICGALFTQKGNLLRHIKL
B10: 46L_47F_49E_50I_52G_53F_54T_55C_67L_, Q9UKT9 (peptide)
chain: LFCEICGFTCTQKGNLLRHIKL
B11: 46L_47H_49E_50I_52G_53F_54T_55C_67L_, Q9UKT9 (peptide)
chain: LHCEICGFTCTQKGNLLRHIKL
B12: 46L_47N_49E_50I_52G_53F_54T_55C_67L_, Q9UKT9 (peptide)
chain: LNCEICGFTCTQKGNLLRHIKL
B13: 46F_47Q_49N_50Q_52G_53H_54N_55F_67L_, Q9UKT9 (peptide)
chain: FQCNQCGHNFTQKGNLLRHIKL
B14: 46F_47T_49E_50Q_52G_53A_54Y_55F_67L_, Q9UKT9 (peptide)
chain: FTCEQCGAYFTQKGNLLRHIKL
B15: 46F_47E_49E_50Q_52G_53A_54P_55F_67L_, Q9UKT9 (peptide)
chain: FECEQCGAPFTQKGNLLRHIKL
B16: 46F_47S_49P_50I_52G_53A_54P_55F_67L_, Q9UKT9 (peptide)
chain: FSCPICGAPFTQKGNLLRHIKL
B17: 46F_47R_49P_50I_52G_53A_54P_55F_67L_, Q9UKT9 (peptide)
chain: FRCPICGAPFTQKGNLLRHIKL
B18: 46F_47E_49P_50I_52G_53A_54P_55F_67L_, Q9UKT9 (peptide)
chain: FECPICGAPFTQKGNLLRHIKL
B19: 46F_47F_49P_50I_52G_53A_54F_55F_67L_, Q9UKT9 (peptide)
chain: FFCPICGAFFTQKGNLLRHIKL
B20: 46F_47R_49P_50I_52G_53A_54D_55F_67L_, Q9UKT9 (peptide)
chain: FRCPICGADFTQKGNLLRHIKL
B21: 46F_47N_49P_50I_52G_53A_54P_55F_67L_, Q9UKT9 (peptide)
chain: FNCPICGAPFTQKGNLLRHIKL
B22: 46F_47N_49P_50I_52G_53R_54P_55F_67L_, Q9UKT9 (peptide)
chain: FNCPICGRPFTQKGNLLRHIKL
B23: 46F_47R_49P_50Q_52G_53A_54P_55F_67L_, Q9UKT9 (peptide)
chain: FRCPQCGAPFTQKGNLLRHIKL
B24: 46F_47N_49P_50I_52G_53A_54M_55F_67L_, Q9UKT9 (peptide)
chain: FNCPICGAMFTQKGNLLRHIKL
B25: 46F_47F_49P_50I_52G_53A_54P_55F_67L_, Q9UKT9 (peptide)
chain: FFCPICGAPFTQKGNLLRHIKL
B26: 46F_47K_49P_50I_52G_53A_54P_55F_67L_, Q9UKT9 (peptide)
chain: FKCPICGAPFTQKGNLLRHIKL
B27: 46F_47F_49P_50I_52G_53A_54M_55F_67L_, Q9UKT9 (peptide)
chain: FFCPICGAMFTQKGNLLRHIKL
B28: 46F_47Y_49E_50I_52G_53R_54M_55F_67L_, Q9UKT9 (peptide)
chain: FYCEICGRMFTQKGNLLRHIKL

Molecular target: T1, CRBN, Q96SW2
T1 chain: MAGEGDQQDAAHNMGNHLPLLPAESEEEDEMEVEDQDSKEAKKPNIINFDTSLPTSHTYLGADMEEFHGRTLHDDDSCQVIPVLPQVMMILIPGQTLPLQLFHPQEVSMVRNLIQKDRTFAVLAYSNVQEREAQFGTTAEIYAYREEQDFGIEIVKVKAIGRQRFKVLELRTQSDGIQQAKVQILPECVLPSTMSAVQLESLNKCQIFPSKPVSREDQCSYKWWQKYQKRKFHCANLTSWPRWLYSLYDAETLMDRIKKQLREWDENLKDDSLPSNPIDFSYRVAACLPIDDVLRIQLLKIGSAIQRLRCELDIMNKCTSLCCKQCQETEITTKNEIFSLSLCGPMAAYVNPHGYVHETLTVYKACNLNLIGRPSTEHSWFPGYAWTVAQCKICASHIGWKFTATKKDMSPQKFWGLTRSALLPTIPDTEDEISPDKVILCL
Experiment: log2 fold change of degron read counts, EGFP-low vs EGFP+ sorted cells (limma voom), compound-induced degradation; higher = more compound-induced degradation of the degron-EGFP fusion; degrons are variants of IKZF1/3 zinc finger 2; compound dose not given here
Conditions: Jurkat, 18 h

[1] = compound: compound 19 (5-tert-butyl-thalidomide)
[2] = compound: compound 22 (5-morpholino-thalidomide)
[3] = compound: compound 33 (diphenyl IMiD analogue)
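Note: pooled lentiviral library of zinc finger degron-EGFP fusions in mCherry-positive Jurkat cells, FACS-sorted after compound exposure, with degron abundance counted by next-generation sequencing.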

Sequence | log2 fold change of degron read counts [1] | log2 fold change of degron read counts [2] | log2 fold change of degron read counts [3] | log2 fold change of degron read counts (compound: thalidomide)
B1 | -1.57 | -1.84 | 0.414 | 1.14
B2 | -2.16 | -2.66 | -2.79 | -2.23
B3 | -2.5 | -2.28 | -2.09 | -1.82
B4 | -1.42 | -1.56 | -0.0516 | 0.0396
B5 | -1.52 | -1.65 | -1.94 | -1.45
B6 | -2.89 | -3.21 | -3.78 | -2.98
B7 | -2.51 | -2.59 | -2.31 | -2.34
B8 | -1.49 | -1.82 | -0.909 | -2.11
B9 | -0.924 | -0.888 | 1.62 | 0.905
B10 | 3.64 | 3.67 | 2.59 | 2.56
B11 | 2.89 | 2.93 | 2.43 | 2.43
B12 | 1.73 | 0.624 | -0.0341 | 0.396
B13 | -2.53 | -2.33 | -2.93 | -2.77
B14 | -2.34 | -1.73 | 0.185 | -0.424
B15 | -1.7 | -3.27 | -1.9 | -1.5
B16 | 3.29 | 2.92 | 2.02 | 2.62
B17 | 3.44 | 3.76 | 3.04 | 3.53
B18 | 2.46 | 0.3 | 2.23 | 2.98
B19 | 2.73 | 2.52 | 1.71 | 0.267
B20 | -0.99 | -0.254 | 1.92 | 1.51
B21 | 3.48 | 3.2 | 1.92 | 2.43
B22 | 1.49 | 0.628 | 0.167 | 1.01
B23 | 0.857 | 2.89 | 2.7 | 2.5
B24 | 1.73 | 0.564 | 0.719 | 0.478
B25 | 3.92 | 3.44 | 2.55 | 2.09
B26 | 2.55 | 2.24 | -0.00355 | 2.87
B27 | 2.56 | 2.36 | 1.76 | 0.179
B28 | 1.51 | 1.03 | 1.08 | -0.729
